# Results published in PubChem BioAssay (NCATS).
# Unmarked numbers belong to inactive results. Records with an inconclusive call do not appear. The source made the active and inactive calls. Calls come from the whole dose curve; as a rule, active = well fitted curve in the direction sought with a large enough effect; inconclusive = small, poorly fitted or top-dose-only effect, or another doubt; inactive = no such curve, though single readings can be large; an effect the other way counts as inactive or inconclusive.
# Target: Luciferin 4-monooxygenase (Photinus pyralis) (UniProt P08659)
# Test: Primary firefly luciferase (FLuc) qHTS assay for identification of artifact compounds. (AID 1845220); note: nearly all actives have a fitted effect of over 60% in size;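 for activity change, negative = inhibition: plate controls were DMSO vehicle for no effect and no enzyme for full effect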
# Settings: purified firefly luciferase, luminescence, 5 min; series mostly up to 54.1 µM; activity change, negative = inhibition: at the top concentration
# Outline: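 FLuc 10 nM; luciferin 10 uM; ATP 10 uM; Tris-acetate pH 7.6, Mg-acetate 10 mM; 15 min RT preincubation; 5 min reaction; luminescence.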
# Potency is the fitted concentration of half-maximal effect.
SMILES,outcome,Potency,"activity change, negative = inhibition"
O=[N+]([O-])c1ccc(-[n+]2nc(-c3ccccc3)nn2-c2ccc(I)cc2)cc1,inactive,,
COc1ccccc1NC(=O)Nc1ccc2ccccc2c1,,8.49 µM (active),
C=C(C)C(=O)OC1[C@@H]2C(=C)C(=O)O[C@@H]2C[C@@H](C)[C@@H]2C=CC(=O)[C@@]12C (stereo partly specified),,,0.147%
COc1cc2ncnc(Nc3ccc(Oc4ccccc4)cc3)c2cc1OC,inactive,,
CCC(C)n1cc(C)c2c(C(=O)NCc3c(C)cc(C)[nH]c3=O)cc(-c3ccc(N4CCNCC4)nc3)cc21 (stereo unspecified),inactive,,
CC(C)[C@@H](C)/C=C/[C@@H](C)[C@H]1CC[C@H]2C3=CC=C4C[C@@H](O)CC[C@]4(C)C3=CC[C@]12C,inactive,,
Cn1c(NC[C@@H](N)Cc2ccccc2)nc(-c2ccncc2)c(-c2ccc3ccccc3c2)c1=O,,,3.37%
CC1(C)CC[C@]2(C(=O)OC3OC(CO)C(O)C(O)C3O)CC[C@]3(C)C(=CCC4[C@@]5(C)CC[C@H](OC6OC(C(=O)O)C(O)C(O)C6O)C(CO)(CO)C5CC[C@]43C)[C@@H]2C1 (stereo partly specified),,,0.233% [at 11.6 µM]
Nc1ncnc2c1ncn2[C@@H]1O[C@H](CO)C[C@H]1O,,,-11%
CCOC(=O)c1cnn(-c2ccc(NC(=O)C(Cl)=C(Cl)Cl)cc2)c1C(F)(F)F,inactive,,
CC(=O)N1c2ccc(-c3ccc(C(=O)O)cc3)cc2C(Nc2ccc(Cl)cc2)CC1C (stereo unspecified),,,-5.14%
COc1ccc(C(=O)N(CCC(C)C)Cc2nc(C)c(C)n2Cc2ccccc2C)c(OC)c1,,,-8.3%
O=C(Nc1ccc(F)cc1)N1CCc2ccccc2C1c1ccc(C(F)(F)F)cc1 (stereo unspecified),inactive,,
Cc1ccc(C(=O)N2CCN(c3ccc([N+](=O)[O-])cc3)CC2)cc1Cl,inactive,,
CN(C)C(=O)c1cc2cnc(Nc3ccc(N4CCNCC4)cn3)nc2n1C1CCCC1,inactive,,
C=C1/C(=C/C=C2\CCC[C@]3(C)[C@@H]([C@H](C)/C=C/C(=O)C4CC4)CC[C@@H]23)C[C@@H](O)C[C@@H]1O,inactive,,
CC1OC2OC3C(OCC(O)C3O)OC(=O)C34CCC(C)(C)CC3C3=CCC5C6(C)CC(O)C(OC7OC(CO)C(O)C(O)C7OC7OCC(OC(=O)CC(C)(O)CC(=O)OC1C(OC1OCC(O)C(O)C1O)C2O)C(O)C7O)C(C)(CO)C6CCC5(C)C3(C)CC4O (stereo unspecified),,,-3.62% [at 25.7 µM]
CC(C)(C)c1ccc(-c2nc3ccccc3[nH]2)cc1,,0.0294 µM (active),

SMILES,outcome,Potency,"activity change, negative = inhibition"
COc1cc(O)c(C(=O)CCc2ccc(O)cc2)c(O[C@@H]2O[C@H](CO)[C@@H](O)[C@H](O)[C@H]2O)c1,,,-0.39% [at 25.7 µM]
CCN1CCN(Cc2ccc(-c3cc4c(NC(C)c5ccccc5)ncnc4[nH]3)cc2)CC1 (stereo unspecified),inactive,,
CN1CCN(C(=O)c2ccc(Nc3nccc(-c4cccs4)n3)cc2Cl)CC1,,,0.842%
Cc1ccc2c(Nc3ccc(Cl)cc3)nccc2c1Nc1ncccc1-c1ncnc2nc[nH]c12,inactive,,
COc1ccccc1-c1cc(Nc2cccc(CS(N)(=O)=O)c2)ncn1,,,-8.14%
Cc1ccc(C2(COC(=O)C(C)C)CO2)c(OC(=O)C(C)C)c1 (stereo unspecified),,,0.673%
CC1(C)CC23[C@@H]4CC(=O)[C@@H]2COC(=O)[C@@H]3CC[C@H]41,,,2.4%
COc1cc2ncnc(Oc3cccc(NC(=O)Nc4cc(C(C)(C)C(F)(F)F)on4)c3)c2cc1OC,inactive,,
O=C(NNc1ccccc1)c1ccncc1,,,2.29%
CN(CCCNC(=O)c1ccc2nc3c(c(Cl)c2c1)CCCC3)Cc1ccccc1,,,3.78%
C=CC(=O)Nc1cc(Nc2nccc(-c3cn(C)c4ccccc34)n2)c(OC)cc1N(C)CCN(C)C,,,2.46%
CCN(CCCOc1ccc2c(Nc3cc(CC(=O)Nc4cccc(F)c4)[nH]n3)ncnc2c1)CCOP(=O)(O)O,,,-2.26%
OCC(Cc1ccccc1)Nc1nc(Oc2ccc3c(c2)CCC3)nc2c1ncn2Cc1ccc(-c2ccccc2)cc1 (stereo unspecified),inactive,,
O=C(NC(NC(=S)Nc1ccc(F)c([N+](=O)[O-])c1)C(Cl)(Cl)Cl)C(c1ccccc1)c1ccccc1 (stereo unspecified),inactive [at 25.7 µM],,
Cc1[nH]c(/C=C2\C(=O)Nc3ccc(F)cc32)c(C)c1C(=O)NC[C@H](O)CN1CCOCC1,,,0.746%
CC1CCC2C(=CCC(O)C2(C)C)C1(C)Cc1c(O)cc(CO)c(C=O)c1O (stereo unspecified),inactive,,
CCCCn1c(-c2ccccc2)nc(-c2ccccc2)c1CN(Cc1ccc2c(c1)OCO2)Cc1ccc2c(c1)OCO2,inactive,,
O=C(NCc1ccc(Oc2ccccc2)cc1)c1nc(-c2cc(Br)c(O)c(Br)c2)no1,,,3.36%

# System: not listed separately
# Test: Primary fluorescence-based thiol-reactive (MSTI) qHTS assay for identification of artifact compounds. (AID 1845221); note: nearly all actives have a fitted effect of over 65% in size;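 for activity change, negative = thiol reactive: thiol-reactive compounds lower the probe fluorescence signal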
# Settings: MSTI thiol-reactivity probe, 1 h; series mostly up to 53.8 µM; activity change, negative = thiol reactive: at the top concentration
# Outline: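 In PBS pH 7.4 with 2% DMSO, each compound met 4 uM MSTI for one hour at ambient temperature, shielded from light, before fluorescence detection.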
SMILES,"activity change, negative = thiol reactive",Potency
COc1ccccc1NC(=O)Nc1ccc2ccccc2c1,195%,
COc1cc2ncnc(Nc3ccc(Oc4ccccc4)cc3)c2cc1OC,38.1%,
CC(C)[C@@H](C)/C=C/[C@@H](C)[C@H]1CC[C@H]2C3=CC=C4C[C@@H](O)CC[C@]4(C)C3=CC[C@]12C,2%,
Cn1c(NC[C@@H](N)Cc2ccccc2)nc(-c2ccncc2)c(-c2ccc3ccccc3c2)c1=O,139%,
CC1(C)CC[C@]2(C(=O)OC3OC(CO)C(O)C(O)C3O)CC[C@]3(C)C(=CCC4[C@@]5(C)CC[C@H](OC6OC(C(=O)O)C(O)C(O)C6O)C(CO)(CO)C5CC[C@]43C)[C@@H]2C1 (stereo partly specified),84.5% [at 11.5 µM],
C=C1/C(=C/C=C2\CCC[C@]3(C)[C@@H]([C@H](C)/C=C/C(=O)C4CC4)CC[C@@H]23)C[C@@H](O)C[C@@H]1O,-4.52%,
CC(C)(C)c1ccc(-c2nc3ccccc3[nH]2)cc1,40.5% [at 25.6 µM],
COc1cc(O)c(C(=O)CCc2ccc(O)cc2)c(O[C@@H]2O[C@H](CO)[C@@H](O)[C@H](O)[C@H]2O)c1,,9.22 µM (active)
CCN1CCN(Cc2ccc(-c3cc4c(NC(C)c5ccccc5)ncnc4[nH]3)cc2)CC1 (stereo unspecified),-4.61%,
CN1CCN(C(=O)c2ccc(Nc3nccc(-c4cccs4)n3)cc2Cl)CC1,91.5%,
COc1ccccc1-c1cc(Nc2cccc(CS(N)(=O)=O)c2)ncn1,122%,
Cc1ccc(C2(COC(=O)C(C)C)CO2)c(OC(=O)C(C)C)c1 (stereo unspecified),6.26%,
CC1(C)CC23[C@@H]4CC(=O)[C@@H]2COC(=O)[C@@H]3CC[C@H]41,8.98%,
COc1cc2ncnc(Oc3cccc(NC(=O)Nc4cc(C(C)(C)C(F)(F)F)on4)c3)c2cc1OC,-13.6%,
O=C(NNc1ccccc1)c1ccncc1,-15.2%,
CN(CCCNC(=O)c1ccc2nc3c(c(Cl)c2c1)CCCC3)Cc1ccccc1,-5.06%,
CCN(CCCOc1ccc2c(Nc3cc(CC(=O)Nc4cccc(F)c4)[nH]n3)ncnc2c1)CCOP(=O)(O)O,145%,
CC1CCC2C(=CCC(O)C2(C)C)C1(C)Cc1c(O)cc(CO)c(C=O)c1O (stereo unspecified),0.875%,
COc1ccc(CNC(=O)Nc2ncc([N+](=O)[O-])s2)cc1,,2.67 µM (active)
O=C(NCc1ccc(Oc2ccccc2)cc1)c1nc(-c2cc(Br)c(O)c(Br)c2)no1,,0.423 µM (active)
